# Screens: PubChem BioAssay, National Center for Advancing Translational Sciences (NCATS)
# Sampled rows, rich in hits. Any-hit rate of the full collection: about 1.7%.
# p53ts 32C tox – kills p53ts cells at the permissive temperature | Potency, µM (highest dose often 46.1 µM), inactives show at the top dose activity change, negative = cytotoxicity, most hits filed as cytotoxic | H1299-p53A138V at 32C, ATP luminescence viability, 24 h | AID 924 | hit rate 0.93% among 130,000;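 also: 0% = DMSO and -100% = full killing by reference compound; nearly all actives have a fitted effect of over 55% in size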
#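 ATP-content luminescence (ATPlite) read-out after 24 h compound exposure at 32C in H1299-p53A138V cells (600/well). Tested up to 46 uM. Normalized to DMSO (0%) and 100 uM tamoxifen (100% killing); Hill-fit AC50.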
# Imprint erasure – inducers of genomic imprint erasure in mouse ES cells | hit rate 0.02% among 110,000 | AID 1948 | mouse ES Peg3-LacZ reporter, beta-gal luminescence, 40 h | Potency, µM (highest dose often 60.7 µM), without a hit: top-dose activity change, positive = activation, actives largely listed as activators
#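 Readout: BetaGlo luminescence (5 min, room temp) for LacZ from the normally silent maternal Peg3 allele in female Peg3LacZ-Neo ES cells. Cells 300/well, 40 h, 37C, 5% CO2. Data normalized per plate to negative controls.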
# IkB sig inh – inhibitors of IkB signaling in ABC-DLBCL cells. ABC-DLBCL IkBa-CBG/CBR dual luciferase ratio, 4 h; response scale: scaled: untreated 0%, proteasome inhibitor 100%. Potency, µM (series often up to 57.1 µM), inactives show at the top dose IkBa stabilization activation. hit rate 0.04% among 110,000. AID 445; active = well fitted curve in the direction sought with a large enough effect in the signal ratio, not every such curve was filed as active; inconclusive = small, poorly fitted or top-dose-only effect, or a change in a side signal; the % refers to the signal ratio;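 also: the direction sought is a rising ratio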
#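 Curves were fitted separately to fusion (green), unfused (red) and ratio luminescence, then classed by r2, magnitude and activity. Cells: OCI-Ly3, 4 h compound plus doxycycline at 37C; 10 uM MG-132 defined full response.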
# p53ts 39C tox – cytotoxicity in p53ts cells at nonpermissive temperature. AID 902. H1299-p53A138V viability at 39C, ATP luminescence, 24 h. Potency, µM (titrated, usually from 46.1 µM), for the others: top-dose activity change, negative = cell killing, actives largely listed as cytotoxic. hit rate 1.5% among 130,000; also: % is scaled to controls: 0 for no effect and ±100 for the full control effect; nearly all actives have a fitted effect of over 55% in size
# Numbers without * were called inactive; i = inactive; ? = inconclusive; nt = not tested or not shown; ! = repeats disagree; [ ] = dose if it differs, or a comment. Unless noted, calls follow the shape of the dose curve; as a rule, active = well fitted curve in the direction sought with a large enough effect; inconclusive = small, poorly fitted or top-dose-only effect, or another doubt; inactive = no such curve, though single readings can be large; an effect the other way counts as inactive or inconclusive. Potency is read from the fitted curve at half-maximal effect.
SMILES,p53ts 32C tox,Imprint erasure,IkB sig inh,p53ts 39C tox
COc1ccc(O[C@H]2C=C[C@@H](c3ccccc3)O[C@@H]2CO/N=C(\C)CCN2CCCc3nc(C)c(C)cc32)cc1,-5.7%[9.22 µM],nt,nt,11.4%[9.22 µM]
CCC(=O)Nc1cccc(NC(=O)c2cc3ccccc3o2)c1,10µM*,-75.5%,?,12.6µM*
O=C(CS(=O)(=O)Cc1ccccc1)N1CCN(Cc2ccc3c(c2)OCO3)CC1,12.6µM*,-63.8%,8.6%,12.6µM*
Fc1ccc(-c2nnc(-c3ccc(Cl)cc3)o2)cc1,?,-17.8%,-1.7%,?
CC1CCc2c(cc(-c3ccccc3)n2-c2ccc(C(=O)NC(C)C)cc2)C1 (stereo unspecified),43.5%,-13.9%[10.9 µM],-0.2%,15.8µM*
Cc1ccc(C)c(Cn2nnc(C(=O)NCc3ccc(Cl)cc3Cl)c2N)c1,-10.5%,-7.5%[10.9 µM],2.3%,12.6µM*
Cc1cccc(-c2nnc(SCc3cc(=O)c4cccc(Cl)c4[nH]3)n2C)c1,-5.9%,-10.0%[10.9 µM],?,?
CCCC(=O)N1CCc2cc(-c3nc(N)sc3C)ccc21,-11.5%,-21.9%,-2.8%,-25.2%
Cc1ccccc1S(=O)(=O)Cc1ccc(C(=O)N2CCN(c3cccc(C)c3C)CC2)o1,?,-33.9%,?,12.6µM*
COc1ccc(-c2[nH]nc3nc(-c4cc(OC)c(OC)c(OC)c4)cc(C(=O)O)c23)cc1,-17.2%,-13.2%[10.9 µM],0.1%,?
COC(=O)c1ccc(N2C(=O)Cc3cc(OC)c(OC)cc3C2c2ccc(F)cc2)cc1 (stereo unspecified),4.0%,-46.1%[10.9 µM],?,-0.7%
COC(=O)c1c(NC(=O)c2cc(=O)c3cc(C)cc(C)c3o2)sc2c1CCC2,12.5%,26.2%[10.9 µM],-1.5%,6.3%
Cc1cccc(-c2nnn3c2nc(NCc2ccc4c(c2)OCO4)c2ccccc23)c1,-5.0%,-9.3%[10.9 µM],?,6.31µM*
Fc1cccc2sc(Nc3nnc(-c4ccco4)o3)nc12,?,-62.0%,?,?
Cc1oc(-c2nc3ccccc3n2C)cc1C(=O)c1ccccc1,5.01µM*,-94.1%,?,3.98µM*
O=C(Nc1cc2ccc(O)cc2oc1=O)c1ccccc1,?,-57.4%[10.9 µM],i,7.94µM*
Cc1ccc2c(c1)-c1c(cnn1CC(=O)N1CCN(c3ccccc3F)CC1)CO2,11.4%,10.3%[10.9 µM],?,-15.7%
O=C(CCS(=O)(=O)c1ccc(Br)s1)N1CCc2ccccc21,3.2%,-13.9%,2.1%,-12.8%
Cc1ccc(OCCCSc2nc(-c3ccc(C(C)(C)C)cc3)nc3cc(=O)[nH]n23)cc1C,?,-6.2%[10.9 µM],2.1%,20µM*
CC[C@@H](C)[C@H]1O[C@]2(CC[C@@H]1C)C[C@@H]1C[C@H](C/C=C(/C)[C@H](O[C@@H]3C[C@H](OC)[C@H](O[C@@H]4C[C@H](OC)[C@@H](O)[C@H](C)O4)[C@H](C)O3)[C@@H](C)/C=C\C=C3CO[C@@H]4[C@H](O)C(C)=C[C@@H](C(=O)O1)[C@]34O)O2 (tested in a mixture with another compound),12.6µM*,-4.9%,?,12.6µM*
CCCN1CCN(CCNC(=O)Nc2ccc(OC)cc2OC)CC1,-3.7%,13.2%[10.9 µM],?,-10.3%
COc1ccccc1N1CCN(CC(O)COc2ccc(C)cc2C(C)(C)C)CC1 (stereo unspecified),-24.5%,-13.2%[10.9 µM],?,25.1µM*
C=C1CC[C@@H](O)C/C1=C/C=C1\CCC[C@]2(C)[C@@H]1CC[C@H]2[C@@H](C)CCCC(C)C,nt,nt,1.7%[11.4 µM],nt
Fc1ccc(-c2nnc(-c3ccc(Cl)cc3Cl)o2)cc1,5.01µM*,-50.2%,?,12.6µM*
Cc1ccc2nc3sc(C(=O)N4CCOCC4)c(N)c3cc2c1,6.31µM*,-34.5%,?,6.31µM*
SMILES,p53ts 32C tox,Imprint erasure,IkB sig inh,p53ts 39C tox
Cc1c2cnn(CC(=O)NC(C)C)c(=O)c2c(C)n1Cc1cccc(Cl)c1,2.7%,2.8%[10.9 µM],1.6%,-7.5%
CCc1ccc(NC(=O)CSc2nnc3[nH]c(=O)cc(-c4ccccc4)n23)cc1,2.3%,7.2%[10.9 µM],3.4%,6.31µM*
Cc1cccc(C)c1OCCCn1c(CCNC(=O)C2CCCCC2)nc2ccccc21,?,-16.6%[10.9 µM],?,15.8µM*
COc1ccc2c(c1)sc(N)[n+]2Cc1cc(C)cc2cccnc12,-8.5%,nt,nt,11.2µM*
COc1cccc(NC(=O)c2oc3ccccc3c2NC(=O)c2ccc(OC(C)C)cc2)c1,?,-16.0%[10.9 µM],0.8%,10µM*
Cc1ccc(C)c(Nc2nn3c(=O)c4ccc(C(=O)NCc5cccs5)cc4nc3s2)c1,15.8µM*,-4.6%[10.9 µM],?,?
O=C(NCc1ccc2c(c1)OCO2)c1ccc2c(c1)N(Cc1c(F)cccc1Cl)C(=O)c1ccccc1S2,14.2%,-13.0%[10.9 µM],?,20.5%
COc1ccc(CCNC(=O)Cc2c(C)c3c(cc(C)c4c(C)c(C)oc43)oc2=O)cc1,3.4%,-13.4%[10.9 µM],0.8%,6.2%
CCCCOC(=O)Nc1ccc(C(=O)OCCC)cc1,0.7%,-17.8%,5.8%,0.8%
